Several values for one entry are separate records, joined by “and”; a condition that tells them apart may be missing. Equal values may be shown once. Hit rate of the full screen: of about 5,500 compounds, about 2,000 (36%) were called active. Another 18% or so got no clear call; they are omitted. No stated cut-off is given here; in the data, active means normalized growth mostly below about 0.91 (no sharp cut-off); inconclusive means no clear call, values can overlap the other calls; inactive means mostly above about 0.92. The list shows a part of the results.
Assay: chemical genetic growth profiling, strain panel (AID 1159580);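 further: tested at 20 µM; growth read once vehicle control cultures reached saturation at 30 °C; 1 = growth at the plate median or of vehicle wells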
Conditions: S. cerevisiae deletion strains, growth OD

Measured: normalized growth

COC(=O)C[C@H]1C(C)(C)[C@@H](OC(C)=O)[C@@H]2CC3C4CC(=O)O[C@@H](c5ccoc5)[C@]4(C)CCC3[C@@]1(C)C2=O (some centres not stated)
inactive: locus YAL013W, strain DEP1, stronger effect = lower value 1 | locus YAL021C, strain ccr4, stronger effect = lower value 0.979 | locus YAL026C, strain drs2, stronger effect = lower value 1.01 | locus YAL030W, strain snc1, stronger effect = lower value 1 | locus YBL061C, strain skt5, stronger effect = lower value 1.02 | locus YBR009C, strain hhf1, stronger effect = lower value 0.988 | locus YBR021W, strain FUR4, stronger effect = lower value 0.965 | locus YBR023C, strain chs3, stronger effect = lower value 1.02 | locus YBR171W, strain sec66, stronger effect = lower value 1.03 | locus YBR229C, strain ROT2, stronger effect = lower value 0.999 | locus YBR231C, strain swc5, stronger effect = lower value 1.01 | locus YBR279W, strain paf1, stronger effect = lower value 1.01 | locus YCL011C, strain gbp2, stronger effect = lower value 1 | locus YCL016C, strain dcc1, stronger effect = lower value 1.01 | locus YCL029C, strain bik1, stronger effect = lower value 0.973 | locus YCL069W, strain vba3, stronger effect = lower value 1.01 | locus YCR088W, strain abp1, stronger effect = lower value 1.01 | locus YDL005C, strain med2, stronger effect = lower value 1.01 | locus YDL035C, strain GPR1, stronger effect = lower value 0.995 | locus YDL040C, strain nat1, stronger effect = lower value 1.01 | locus YDL074C, strain BRE1, stronger effect = lower value 0.985 | locus YDL101C, strain DUN1, stronger effect = lower value 1.02 | locus YDL134C, strain PPH21, stronger effect = lower value 1.04 | locus YDL185W, strain tfp1, stronger effect = lower value 1.02 | locus YDL192W, strain arf1, stronger effect = lower value 0.989 | locus YDR001C, strain nth1, stronger effect = lower value 1.01 | locus YDR069C, strain doa4, stronger effect = lower value 1.01 | locus YDR101C, strain arx1, stronger effect = lower value 0.996 | locus YDR137W, strain rgp1, stronger effect = lower value 1.01 | locus YDR159W, strain sac3, stronger effect = lower value 1.03 | locus YDR162C, strain NBP2, stronger effect = lower value 1.01 | locus YDR195W, strain ref2 0.98 | locus YDR297W, strain sur2, stronger effect = lower value 0.999 | locus YDR318W, strain mcm21, stronger effect = lower value 1.01 | locus YDR334W, strain swr1, stronger effect = lower value 1.01 | locus YDR335W, strain msn5, stronger effect = lower value 1.04 | locus YDR388W, stronger effect = lower value 1.02 | locus YDR392W, strain spt3, stronger effect = lower value 1.02 | locus YDR502C, strain sam2, stronger effect = lower value 1.04 | locus YEL003W, strain gim4, stronger effect = lower value 1.01 | locus YEL037C, strain rad23, stronger effect = lower value 1.01 | locus YEL061C, strain CIN8 (second series), stronger effect = lower value 1.01 | locus YEL061C, strain CIN8, stronger effect = lower value 0.995 | locus YER015W, strain faa2, stronger effect = lower value 1 | locus YER016W, strain bim1, stronger effect = lower value 1.01 | locus YER110C, stronger effect = lower value 1.02 | locus YER111C, strain swi4, stronger effect = lower value 1.02 | locus YER155C, strain BEM2 (second series), stronger effect = lower value 1.03 | locus YER155C, strain BEM2, stronger effect = lower value 1 | locus YER167W, strain BCK2, stronger effect = lower value 0.996 | locus YFR010W, strain ubp6, stronger effect = lower value 1 | locus YGL078C, strain dbp3, stronger effect = lower value 1.01 | locus YGL086W, strain mad1, stronger effect = lower value 1.01 | locus YGL167C, strain pmr1, stronger effect = lower value 1.02 | locus YGL173C, strain kem1, stronger effect = lower value 1.02 | locus YGL227W, strain vid30, stronger effect = lower value 1.02 | locus YGL240W, strain doc1, stronger effect = lower value 1.03 | locus YGL248W, strain PDE1, stronger effect = lower value 1.04 | locus YGL253W, strain hxk2, stronger effect = lower value 1.01 | locus YGR135W, strain pre9, stronger effect = lower value 1.07 | locus YGR252W, strain gcn5, stronger effect = lower value 1.05 | locus YHR013C, strain ard1, stronger effect = lower value 1.02 | locus YHR027C, strain rpn1, stronger effect = lower value 1.02 | locus YHR030C, strain SLT2, stronger effect = lower value 0.994 and 1.02 | locus YHR079C, strain IRE1 (second series), stronger effect = lower value 1.01 | locus YHR079C, strain IRE1, stronger effect = lower value 1.01 | locus YHR094C, strain hxt1, stronger effect = lower value 1.01 | locus YHR129C, strain ARP1, stronger effect = lower value 1.01 | locus YHR142W, strain chs7, stronger effect = lower value 0.997 | locus YHR200W, strain rpn10, stronger effect = lower value 1 | locus YIL066C, strain RNR3, stronger effect = lower value 0.997 | locus YIL073C, strain SPO22, stronger effect = lower value 1.01 | locus YIL125W, strain kgd1, stronger effect = lower value 1 | locus YIR030C, strain dcg1, stronger effect = lower value 1.01 | locus YJL092W, strain hpr5, stronger effect = lower value 1.01 | locus YJL095W, strain BCK1 (second series), stronger effect = lower value 1 | locus YJL095W, strain BCK1, stronger effect = lower value 1.04 and 1.01 | locus YJL115W, strain asf1, stronger effect = lower value 1.01 | locus YJL129C, strain trk1, stronger effect = lower value 1.01 | locus YJL134W, strain LCB3, stronger effect = lower value 0.99 | locus YJL154C, strain vps35, stronger effect = lower value 1 | locus YJL164C, strain tpk1, stronger effect = lower value 1 | locus YJL166W, strain qcr8, stronger effect = lower value 0.999 | locus YJL168C, strain set2, stronger effect = lower value 1.02 | locus YJL187C, strain SWE1 (second series), stronger effect = lower value 1.05 | locus YJR066W, strain TOR1, stronger effect = lower value 0.963 | locus YKL009W, strain mrt4, stronger effect = lower value 0.998 | locus YKL068W, stronger effect = lower value 1.01 | locus YKL085W, strain MDH1 (second series), stronger effect = lower value 1 | locus YKL085W, strain MDH1, stronger effect = lower value 1 | locus YKL160W, strain elf1, stronger effect = lower value 1.02 | locus YKL190W, strain CNB1, stronger effect = lower value 1 | locus YKR001C, strain vps1, stronger effect = lower value 0.995 | locus YKR026C, strain gcn3, stronger effect = lower value 1.01 | locus YKR091W, strain srl3, stronger effect = lower value 1.01 | locus YLL001W, strain dnm1, stronger effect = lower value 1.01 | locus YLL026W, stronger effect = lower value 1 | locus YLL041C, strain sdh2, stronger effect = lower value 1 | locus YLR027C, strain aat2, stronger effect = lower value 0.999 | locus YLR039C, strain RIC1, stronger effect = lower value 0.993 | locus YLR058C, strain SHM2, stronger effect = lower value 1.02 | locus YLR102C, strain apc9, stronger effect = lower value 1.02 | locus YLR113W, strain HOG1, stronger effect = lower value 0.988 | locus YLR221C, strain rsa3, stronger effect = lower value 0.999 | locus YLR258W, strain gsy2, stronger effect = lower value 1.01 | locus YLR262C, strain YPT6 (second series), stronger effect = lower value 0.955 | locus YLR268W, strain sec22, stronger effect = lower value 0.985 | locus YLR320W, strain mms22, stronger effect = lower value 1.02 | locus YLR342W, strain FKS1, stronger effect = lower value 1 | locus YLR357W, strain rsc2, stronger effect = lower value 1.03 | locus YLR370C, strain arc18, stronger effect = lower value 1.02 | locus YLR371W, strain rom2, stronger effect = lower value 0.989 | locus YLR384C, strain iki3, stronger effect = lower value 1.02 | locus YLR418C, strain cdc73, stronger effect = lower value 1.04 | locus YML016C, strain PPZ1, stronger effect = lower value 1.01 | locus YML032C, strain rad52, stronger effect = lower value 0.994 | locus YML120C, strain ndi1, stronger effect = lower value 1.02 | locus YML124C, strain tub3, stronger effect = lower value 1.01 | locus YMR058W, strain fet3, stronger effect = lower value 1.01 | locus YMR078C, strain ctf18, stronger effect = lower value 1.02 | locus YMR125W, strain sto1, stronger effect = lower value 1.01 | locus YMR129W, stronger effect = lower value 0.999 | locus YMR205C, strain PFK2, stronger effect = lower value 1 | locus YMR223W, strain ubp8, stronger effect = lower value 1.01 | locus YMR231W, strain pep5, stronger effect = lower value 1.01 | locus YMR307W, strain GAS1, stronger effect = lower value 0.876 | locus YNL067W, strain RPL9B, stronger effect = lower value 1.05 | locus YNL071W, strain lat1, stronger effect = lower value 1.02 | locus YNL183C, strain NPR1, stronger effect = lower value 0.981 | locus YNL209W, strain ssb2, stronger effect = lower value 0.996 | locus YNL233W, strain BNI4, stronger effect = lower value 0.988 | locus YNL248C, strain rpa49, stronger effect = lower value 1 | locus YNL250W, strain rad50, stronger effect = lower value 1.04 | locus YNL271C, strain bni1, stronger effect = lower value 1.01 | locus YNL298W, strain CLA4, stronger effect = lower value 1.01 | locus YNL307C, strain MCK1, stronger effect = lower value 1.03 | locus YNL322C, strain KRE1 (second series), stronger effect = lower value 1.02 | locus YNR049C, strain mso1, stronger effect = lower value 0.996 | locus YNR052C, strain pop2, stronger effect = lower value 1.04 | locus YOL012C, strain htz1 0.967 | locus YOL147C, strain pex11, stronger effect = lower value 1.01 | locus YOR001W, strain rrp6, stronger effect = lower value 1.01 | locus YOR061W, strain CKA2, stronger effect = lower value 0.992 | locus YOR069W, strain VPS5, stronger effect = lower value 1 | locus YOR070C, strain gyp1, stronger effect = lower value 1.01 | locus YOR080W, strain dia2, stronger effect = lower value 1.01 | locus YOR083W, strain WHI5, stronger effect = lower value 1.02 | locus YOR106W, strain vam3, stronger effect = lower value 0.988 | locus YOR136W, strain idh2, stronger effect = lower value 1.02 | locus YOR144C, strain elg1, stronger effect = lower value 1.02 | locus YOR184W, strain ser1, stronger effect = lower value 0.973 | locus YOR231W, strain MKK1, stronger effect = lower value 1.01 | locus YOR265W, strain rbl2, stronger effect = lower value 1.01 | locus YOR270C, strain vph1, stronger effect = lower value 0.902 | locus YOR290C, strain snf2, stronger effect = lower value 1.02 | locus YOR316C, strain cot1, stronger effect = lower value 1.02 | locus YPL051W, strain arl3, stronger effect = lower value 1.02 | locus YPL078C, strain atp4, stronger effect = lower value 1.03 | locus YPL106C, strain sse1, stronger effect = lower value 1.02 | locus YPL240C, strain hsp82, stronger effect = lower value 1 | locus YPL241C, strain CIN2, stronger effect = lower value 0.988 | locus YPL256C, strain CLN2, stronger effect = lower value 0.996 | locus YPR119W, strain clb2, stronger effect = lower value 1.01 | locus YPR141C, strain kar3, stronger effect = lower value 1.01 | locus YPR163C, strain tif3, stronger effect = lower value 1.03 | locus YPR167C, strain met16, stronger effect = lower value 1.02 | strain wtn01, stronger effect = lower value 1

From PubChem BioAssay AID1159580 (chemical genetic matrix, 2015)
